14 compounds from PubChem BioAssay (NCI) can be followed below.

About 83,000 compounds went through this panel and 20% of them were active in at least one assay; those are over-represented in the sample as a whole.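 48-hour exposure, single concentration, 96-well plates; percent growth endpoint where 0 means no net growth. Active: below 10.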 Active and inactive are the calls of the source.

The assay has as its system HL-60(TB) leukemia. The assay can be described thus: NCI-60 one-dose screen, 48 h (100 = growth as untreated, 0 = no growth, -100 = all killed). The settings on record: 10 µM unless noted.
For the compound `CCCCC[C@H](O)C/C=C1/C(=O)C=C[C@@H]1C/C=C\CCCC(=O)O`, the growth was 90.7% (inactive).

For the compound `CCCCCCCCCCCCCCCC[N+]1(CC)CCCC1`, the growth was -69.9% (active).

Consider `Cc1cc(C(=O)Nc2ncc(Cc3cccc(C(F)(F)F)c3)s2)c2ccccc2n1`, for which the growth is -33.8% (active).

With `COc1ccc2c(c1)c(-c1nc(-c3c[nH]c4ncccc34)cs1)cn2CCCN1CCCCC1`, the growth is -60.8% (active).

As for `O=c1c2cc(C(F)(F)F)ccc2sc2c(NCCCNCCO)nc3ccccc3c12`, the growth was -19% (active).

`COc1ccc(/C=C(/C(=O)N2CCN(c3ccc(C)cc3)CC2)c2cc(OC)c(OC)c(OC)c2)cc1N`: the growth was -24.2% (active).

On to `CCN(CC)c1ccc(/C=N/NC(=O)c2ccccc2Nc2ccnc(C(F)(F)F)c2)c(O)c1`, for which the growth is 60% (inactive).

In the case of `CN(C)c1ccc(/C=N\NC(=O)c2ccc3nc(-c4ccc(Cl)cc4)[nH]c3c2)cc1`, the growth is 37.4% (inactive).

Consider `COc1ccc2nc3c(cc2c1)C(=O)CC(C(F)(F)F)C3` (centres undefined), for which the growth was -15.1% (active).

Consider `COc1ncc(-c2ccc3ncnc(Nc4cccc(Cl)c4)c3c2)cc1NS(=O)(=O)C1CC1`, for which the growth is 36.7% (inactive).

On to `Cc1cc(N(CCCNc2ccnc3cc(Cl)ccc23)Cc2ccccn2)nc(N2CCCC2)n1`, for which the growth was 65.8% (inactive).

As to `O=CN1N=C(c2cccc(Nc3ccnc4cc(Cl)ccc34)c2)CC1c1ccccc1` (centres undefined), the growth is -1.22% (active).

For `COc1cccc(/C(C)=N/NC(=O)CSc2nc3ccccc3c(=O)n2CCc2ccc(S(N)(=O)=O)cc2)c1`, the growth is 58.5% (inactive).

Consider `COc1cccc(-c2nn(-c3ccccc3)cc2-c2ccnc(NCCNS(=O)(=O)c3ccccc3)c2)c1`, for which the growth is 8.92% (active).
